Legend:
Assay in all cases: DAPPL (digital affinity profiling via proximity ligation, sequencing); 10 mM Tris-HCl pH 7.5, 50 mM NaCl, 1 mM DTT, 4% glycerol, room temperature, 30 min; GST-TFs on glutathione beads, 16-mer random dsDNA library, 0.1% formaldehyde crosslink after washing; high values mean tight binding
[1] = target: T1, FLI1 (Homo sapiens, UniProt Q01543 1-452); settings: protein: recombinant; tags: N-terminal GST; dsDNA, one strand shown
T1 sequence: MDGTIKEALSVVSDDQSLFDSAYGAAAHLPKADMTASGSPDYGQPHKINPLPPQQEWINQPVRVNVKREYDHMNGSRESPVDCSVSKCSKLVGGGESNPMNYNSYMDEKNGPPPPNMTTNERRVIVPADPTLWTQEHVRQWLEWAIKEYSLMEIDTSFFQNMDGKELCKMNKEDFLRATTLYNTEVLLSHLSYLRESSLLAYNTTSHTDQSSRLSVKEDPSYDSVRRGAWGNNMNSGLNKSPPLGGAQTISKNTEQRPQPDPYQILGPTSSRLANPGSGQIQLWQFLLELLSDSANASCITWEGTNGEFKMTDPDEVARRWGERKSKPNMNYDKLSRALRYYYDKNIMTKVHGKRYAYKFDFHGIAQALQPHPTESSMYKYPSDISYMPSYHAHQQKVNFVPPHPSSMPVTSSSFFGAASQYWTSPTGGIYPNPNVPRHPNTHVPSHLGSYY
Procedure, shortened: (§1)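 Binding signal is each hexamer's read frequency for a factor divided by its frequency in the tag-only sample. The factors were GST-fused human transcription factors from yeast, captured on glutathione beads, DNA-barcoded and pooled with that sample. Pools were incubated with 200 nmole of a random double-stranded 16-mer DNA library in Tris/NaCl/DTT/glycerol buffer at room temperature for 30 min, then washed, crosslinked with 0.1% formaldehyde, proximity-ligated with BsaI/T4 ligase (1 h, 37 °C), PCR-amplified and sequenced on an Illumina NextSeq500.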

[2] = target: T2, ELK1 (Homo sapiens, UniProt P19419 1-428); settings: protein: recombinant; tags: N-terminal GST; dsDNA, one strand shown
T2 sequence: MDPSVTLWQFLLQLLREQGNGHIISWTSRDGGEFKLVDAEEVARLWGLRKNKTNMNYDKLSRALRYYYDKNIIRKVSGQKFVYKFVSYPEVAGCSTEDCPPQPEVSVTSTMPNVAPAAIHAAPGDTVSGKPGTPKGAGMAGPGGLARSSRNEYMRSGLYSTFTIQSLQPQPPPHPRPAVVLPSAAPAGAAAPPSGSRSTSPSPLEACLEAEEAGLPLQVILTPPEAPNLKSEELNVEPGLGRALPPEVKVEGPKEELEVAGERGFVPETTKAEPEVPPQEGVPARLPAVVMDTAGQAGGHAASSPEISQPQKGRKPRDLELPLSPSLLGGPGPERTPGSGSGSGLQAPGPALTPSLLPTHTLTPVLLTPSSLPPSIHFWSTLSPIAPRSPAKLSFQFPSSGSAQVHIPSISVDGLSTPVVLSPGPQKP
Procedure, shortened: as §1

[3] = target: T3, GABPA (Homo sapiens, UniProt Q06546 1-454); settings: protein: recombinant; tags: N-terminal GST; dsDNA, one strand shown
T3 sequence: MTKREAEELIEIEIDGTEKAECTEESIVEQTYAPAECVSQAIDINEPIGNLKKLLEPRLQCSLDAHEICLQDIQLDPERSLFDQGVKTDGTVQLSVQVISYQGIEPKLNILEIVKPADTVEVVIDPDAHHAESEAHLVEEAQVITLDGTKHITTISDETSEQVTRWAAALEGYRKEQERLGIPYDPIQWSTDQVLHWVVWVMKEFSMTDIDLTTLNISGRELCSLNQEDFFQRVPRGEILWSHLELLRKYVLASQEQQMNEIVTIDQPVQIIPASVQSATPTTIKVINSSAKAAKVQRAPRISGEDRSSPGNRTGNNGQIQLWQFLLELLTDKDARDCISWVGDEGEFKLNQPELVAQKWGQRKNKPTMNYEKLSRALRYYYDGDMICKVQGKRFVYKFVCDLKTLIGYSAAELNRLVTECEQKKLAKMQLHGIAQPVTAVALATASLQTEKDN
Procedure, shortened: as §1

[4] = target: T4, ERG (Homo sapiens, UniProt P11308 1-479); settings: protein: recombinant; tags: N-terminal GST; dsDNA, one strand shown
T4 sequence: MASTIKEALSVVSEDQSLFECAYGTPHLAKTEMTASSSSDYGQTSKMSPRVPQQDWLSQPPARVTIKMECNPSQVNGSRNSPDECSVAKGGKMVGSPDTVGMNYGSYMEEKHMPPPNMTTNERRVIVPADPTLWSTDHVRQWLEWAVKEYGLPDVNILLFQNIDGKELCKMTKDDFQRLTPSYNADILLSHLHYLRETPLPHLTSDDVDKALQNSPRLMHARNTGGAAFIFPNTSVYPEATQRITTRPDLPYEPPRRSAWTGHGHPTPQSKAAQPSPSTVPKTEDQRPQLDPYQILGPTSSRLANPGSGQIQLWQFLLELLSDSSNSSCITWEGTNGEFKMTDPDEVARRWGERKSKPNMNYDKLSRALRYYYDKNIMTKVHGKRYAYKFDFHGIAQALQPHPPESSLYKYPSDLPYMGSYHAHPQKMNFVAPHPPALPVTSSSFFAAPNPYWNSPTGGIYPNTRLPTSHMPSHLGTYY
Procedure, shortened: as §1

[5] = target: ELF1 (Homo sapiens, UniProt P32519 1-619); settings: protein: recombinant; tags: N-terminal GST; dsDNA, one strand shown
Procedure, shortened: as §1

[6] = target: T5, EHF (Homo sapiens, UniProt Q9NZC4 1-300); settings: protein: recombinant; tags: N-terminal GST; dsDNA, one strand shown
T5 sequence: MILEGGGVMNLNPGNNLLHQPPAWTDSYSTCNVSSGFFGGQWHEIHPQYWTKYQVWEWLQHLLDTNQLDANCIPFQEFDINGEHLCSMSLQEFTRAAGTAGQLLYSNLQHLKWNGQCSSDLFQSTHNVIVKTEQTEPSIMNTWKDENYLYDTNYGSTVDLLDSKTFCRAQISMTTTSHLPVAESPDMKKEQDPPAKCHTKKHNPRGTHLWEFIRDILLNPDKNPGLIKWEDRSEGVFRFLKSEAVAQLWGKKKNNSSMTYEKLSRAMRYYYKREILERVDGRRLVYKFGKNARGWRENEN
Procedure, shortened: as §1

[7] = target: SPI1 (Homo sapiens, UniProt P17947 1-270); settings: protein: recombinant; tags: N-terminal GST; dsDNA, one strand shown
Procedure, shortened: as §1

[8] = target: SPIB (Homo sapiens, UniProt Q01892 1-262); settings: protein: recombinant; tags: N-terminal GST; dsDNA, one strand shown
Procedure, shortened: as §1

[9] = target: T6, ELK3 (Homo sapiens, UniProt P41970 1-407); settings: protein: recombinant; tags: N-terminal GST; dsDNA, one strand shown
T6 sequence: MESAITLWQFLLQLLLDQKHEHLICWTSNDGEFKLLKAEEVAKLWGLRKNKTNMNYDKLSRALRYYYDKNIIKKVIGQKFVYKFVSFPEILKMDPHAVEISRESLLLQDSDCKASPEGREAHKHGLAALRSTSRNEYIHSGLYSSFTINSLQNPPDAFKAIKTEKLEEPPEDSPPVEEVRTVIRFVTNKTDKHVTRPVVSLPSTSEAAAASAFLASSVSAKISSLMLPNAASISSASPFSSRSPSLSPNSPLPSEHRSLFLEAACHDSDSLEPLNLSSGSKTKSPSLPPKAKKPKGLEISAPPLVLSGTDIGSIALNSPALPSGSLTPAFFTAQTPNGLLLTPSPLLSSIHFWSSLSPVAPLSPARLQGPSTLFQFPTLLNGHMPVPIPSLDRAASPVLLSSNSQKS
Procedure, shortened: as §1

[10] = target: T7, FEV (Homo sapiens, UniProt Q99581 1-238); settings: protein: recombinant; tags: N-terminal GST; dsDNA, one strand shown
T7 sequence: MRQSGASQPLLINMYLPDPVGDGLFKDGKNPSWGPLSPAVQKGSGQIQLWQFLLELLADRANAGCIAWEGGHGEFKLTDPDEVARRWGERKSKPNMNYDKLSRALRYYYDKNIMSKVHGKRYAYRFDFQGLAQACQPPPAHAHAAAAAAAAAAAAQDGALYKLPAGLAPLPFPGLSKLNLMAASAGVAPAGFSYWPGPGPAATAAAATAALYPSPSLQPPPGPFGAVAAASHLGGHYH
Procedure, shortened: as §1

[11] = target: ETV5 (Homo sapiens, UniProt P41161 1-510); settings: protein: recombinant; tags: N-terminal GST; dsDNA, one strand shown
Procedure, shortened: as §1

[12] = target: HSF1 (Homo sapiens, UniProt Q00613 1-529); settings: protein: recombinant; tags: N-terminal GST; chain copies: 3; dsDNA, one strand shown
Procedure, shortened: as §1

[13] = target: T8, SPIC (Homo sapiens, UniProt Q8N5J4 1-248); settings: protein: recombinant; tags: N-terminal GST; dsDNA, one strand shown
T8 sequence: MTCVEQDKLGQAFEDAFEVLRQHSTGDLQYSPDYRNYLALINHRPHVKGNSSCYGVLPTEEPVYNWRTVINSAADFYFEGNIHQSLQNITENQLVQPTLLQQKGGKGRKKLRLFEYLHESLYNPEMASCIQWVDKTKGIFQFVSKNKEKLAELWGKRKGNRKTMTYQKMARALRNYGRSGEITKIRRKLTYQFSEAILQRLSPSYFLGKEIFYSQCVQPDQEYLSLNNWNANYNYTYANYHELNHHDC
Procedure, shortened: as §1

[14] = target: ELF4 (Homo sapiens, UniProt Q99607 1-663); settings: protein: recombinant; tags: N-terminal GST; dsDNA, one strand shown
Procedure, shortened: as §1

[15] = target: T9, ELK4 (Homo sapiens, UniProt P28324-2 1-405); settings: protein: recombinant; tags: N-terminal GST; dsDNA, one strand shown
T9 sequence: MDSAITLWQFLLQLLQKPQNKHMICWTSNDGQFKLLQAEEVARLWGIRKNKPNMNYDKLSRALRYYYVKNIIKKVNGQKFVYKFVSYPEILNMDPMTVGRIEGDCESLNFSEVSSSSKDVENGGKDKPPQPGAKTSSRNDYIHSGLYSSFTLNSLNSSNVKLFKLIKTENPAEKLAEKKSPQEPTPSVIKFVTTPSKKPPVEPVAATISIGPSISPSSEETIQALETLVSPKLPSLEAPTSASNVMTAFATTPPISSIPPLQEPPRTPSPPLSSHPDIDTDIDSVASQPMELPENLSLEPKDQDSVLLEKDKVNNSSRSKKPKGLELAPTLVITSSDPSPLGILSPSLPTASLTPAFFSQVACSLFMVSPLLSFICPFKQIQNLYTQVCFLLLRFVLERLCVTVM
Procedure, shortened: as §1

[16] = target: T10, ETV2 (Homo sapiens, UniProt O00321 1-342); settings: protein: recombinant; tags: N-terminal GST; dsDNA, one strand shown
T10 sequence: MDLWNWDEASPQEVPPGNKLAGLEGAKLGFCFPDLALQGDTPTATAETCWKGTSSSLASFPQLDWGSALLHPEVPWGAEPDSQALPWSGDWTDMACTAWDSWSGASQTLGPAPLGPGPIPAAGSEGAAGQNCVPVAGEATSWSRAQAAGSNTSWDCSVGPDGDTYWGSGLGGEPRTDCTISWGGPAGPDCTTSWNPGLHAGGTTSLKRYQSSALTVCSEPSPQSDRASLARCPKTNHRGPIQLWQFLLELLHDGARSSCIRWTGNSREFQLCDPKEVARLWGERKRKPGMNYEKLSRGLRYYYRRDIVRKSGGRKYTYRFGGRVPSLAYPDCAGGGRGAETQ
Procedure, shortened: as §1

[17] = target: T11, ELF3 (Homo sapiens, UniProt P78545 1-371); settings: protein: recombinant; tags: N-terminal GST; dsDNA, one strand shown
T11 sequence: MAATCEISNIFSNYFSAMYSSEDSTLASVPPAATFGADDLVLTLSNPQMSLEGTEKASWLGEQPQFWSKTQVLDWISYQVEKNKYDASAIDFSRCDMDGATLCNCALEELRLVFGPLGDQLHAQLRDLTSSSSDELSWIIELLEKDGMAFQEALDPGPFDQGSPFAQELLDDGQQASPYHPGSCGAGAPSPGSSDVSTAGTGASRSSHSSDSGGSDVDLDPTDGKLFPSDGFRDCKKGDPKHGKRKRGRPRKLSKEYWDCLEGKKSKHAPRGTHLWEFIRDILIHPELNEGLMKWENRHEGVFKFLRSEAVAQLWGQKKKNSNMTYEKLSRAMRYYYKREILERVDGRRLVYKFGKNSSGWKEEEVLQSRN
Procedure, shortened: as §1

[18] = target: CRX (Homo sapiens, UniProt O43186 1-299); settings: protein: recombinant; tags: N-terminal GST; dsDNA, one strand shown
Procedure, shortened: as §1

[19] = target: ETV1 (Homo sapiens, UniProt P50549 1-477); settings: protein: recombinant; tags: N-terminal GST; dsDNA, one strand shown
Procedure, shortened: as §1

SPIB, sequence (Q01892 whole entry): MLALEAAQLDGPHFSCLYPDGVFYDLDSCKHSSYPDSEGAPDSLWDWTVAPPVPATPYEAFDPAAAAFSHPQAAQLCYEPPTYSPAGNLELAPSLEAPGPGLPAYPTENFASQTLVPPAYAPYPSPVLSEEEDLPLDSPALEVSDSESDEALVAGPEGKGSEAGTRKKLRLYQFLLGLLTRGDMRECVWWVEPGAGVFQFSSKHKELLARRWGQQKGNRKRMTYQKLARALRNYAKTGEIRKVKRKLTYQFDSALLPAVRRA
ELF4, sequence (Q99607 whole entry): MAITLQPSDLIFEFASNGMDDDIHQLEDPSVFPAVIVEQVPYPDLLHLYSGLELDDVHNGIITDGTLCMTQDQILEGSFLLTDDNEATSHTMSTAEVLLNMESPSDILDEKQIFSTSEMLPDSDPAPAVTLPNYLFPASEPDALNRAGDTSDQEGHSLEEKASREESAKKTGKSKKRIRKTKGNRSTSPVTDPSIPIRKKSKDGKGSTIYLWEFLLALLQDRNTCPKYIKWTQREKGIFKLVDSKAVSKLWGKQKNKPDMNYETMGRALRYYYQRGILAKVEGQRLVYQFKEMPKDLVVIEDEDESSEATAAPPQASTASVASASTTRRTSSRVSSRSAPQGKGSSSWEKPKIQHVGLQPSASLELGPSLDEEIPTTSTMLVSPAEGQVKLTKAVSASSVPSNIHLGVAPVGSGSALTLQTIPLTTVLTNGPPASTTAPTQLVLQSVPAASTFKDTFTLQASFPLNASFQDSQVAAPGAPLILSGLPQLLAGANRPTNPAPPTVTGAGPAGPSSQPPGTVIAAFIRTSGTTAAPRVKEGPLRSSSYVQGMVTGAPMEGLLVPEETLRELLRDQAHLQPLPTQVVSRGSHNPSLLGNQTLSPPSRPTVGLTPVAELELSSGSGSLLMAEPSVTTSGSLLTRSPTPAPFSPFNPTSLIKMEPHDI
HSF1, sequence (Q00613 whole entry): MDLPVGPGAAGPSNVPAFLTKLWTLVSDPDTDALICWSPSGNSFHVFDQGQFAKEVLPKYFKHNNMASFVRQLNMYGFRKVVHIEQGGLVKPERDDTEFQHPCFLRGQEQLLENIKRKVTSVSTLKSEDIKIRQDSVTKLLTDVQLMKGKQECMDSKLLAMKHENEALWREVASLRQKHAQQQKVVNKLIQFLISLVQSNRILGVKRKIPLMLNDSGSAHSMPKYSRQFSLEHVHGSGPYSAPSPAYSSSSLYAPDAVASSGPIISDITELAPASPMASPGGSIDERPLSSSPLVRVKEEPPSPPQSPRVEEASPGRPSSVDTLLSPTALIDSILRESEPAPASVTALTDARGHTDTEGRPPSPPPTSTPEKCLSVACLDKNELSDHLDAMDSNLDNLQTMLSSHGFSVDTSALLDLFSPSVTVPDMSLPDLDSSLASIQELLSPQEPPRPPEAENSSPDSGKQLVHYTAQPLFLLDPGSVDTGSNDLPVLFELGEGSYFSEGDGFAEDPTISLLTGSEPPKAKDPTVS
CRX, sequence (O43186 whole entry): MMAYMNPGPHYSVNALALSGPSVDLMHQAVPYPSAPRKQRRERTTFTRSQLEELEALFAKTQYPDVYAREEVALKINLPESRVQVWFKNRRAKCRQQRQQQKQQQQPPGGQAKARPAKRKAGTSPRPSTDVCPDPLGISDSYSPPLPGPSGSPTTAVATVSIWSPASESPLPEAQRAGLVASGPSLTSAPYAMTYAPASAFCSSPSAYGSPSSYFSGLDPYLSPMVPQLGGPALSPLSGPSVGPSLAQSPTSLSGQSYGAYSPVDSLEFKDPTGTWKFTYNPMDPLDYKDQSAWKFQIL
ETV5, sequence (P41161 whole entry): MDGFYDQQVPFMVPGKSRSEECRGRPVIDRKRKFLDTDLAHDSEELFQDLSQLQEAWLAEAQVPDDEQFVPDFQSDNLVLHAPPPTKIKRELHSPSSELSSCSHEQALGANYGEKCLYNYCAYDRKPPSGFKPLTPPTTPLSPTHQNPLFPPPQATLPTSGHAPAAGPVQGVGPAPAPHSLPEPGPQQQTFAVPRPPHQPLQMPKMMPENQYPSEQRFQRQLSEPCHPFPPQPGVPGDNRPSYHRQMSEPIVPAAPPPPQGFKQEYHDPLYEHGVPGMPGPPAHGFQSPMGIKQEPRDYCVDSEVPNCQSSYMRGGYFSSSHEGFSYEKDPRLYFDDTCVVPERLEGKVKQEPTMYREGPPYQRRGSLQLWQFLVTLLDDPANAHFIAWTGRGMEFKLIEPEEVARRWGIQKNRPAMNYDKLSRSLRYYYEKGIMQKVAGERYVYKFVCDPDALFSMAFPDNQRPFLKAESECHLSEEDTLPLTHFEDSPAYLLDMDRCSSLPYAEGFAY
ELF1, sequence (P32519 whole entry): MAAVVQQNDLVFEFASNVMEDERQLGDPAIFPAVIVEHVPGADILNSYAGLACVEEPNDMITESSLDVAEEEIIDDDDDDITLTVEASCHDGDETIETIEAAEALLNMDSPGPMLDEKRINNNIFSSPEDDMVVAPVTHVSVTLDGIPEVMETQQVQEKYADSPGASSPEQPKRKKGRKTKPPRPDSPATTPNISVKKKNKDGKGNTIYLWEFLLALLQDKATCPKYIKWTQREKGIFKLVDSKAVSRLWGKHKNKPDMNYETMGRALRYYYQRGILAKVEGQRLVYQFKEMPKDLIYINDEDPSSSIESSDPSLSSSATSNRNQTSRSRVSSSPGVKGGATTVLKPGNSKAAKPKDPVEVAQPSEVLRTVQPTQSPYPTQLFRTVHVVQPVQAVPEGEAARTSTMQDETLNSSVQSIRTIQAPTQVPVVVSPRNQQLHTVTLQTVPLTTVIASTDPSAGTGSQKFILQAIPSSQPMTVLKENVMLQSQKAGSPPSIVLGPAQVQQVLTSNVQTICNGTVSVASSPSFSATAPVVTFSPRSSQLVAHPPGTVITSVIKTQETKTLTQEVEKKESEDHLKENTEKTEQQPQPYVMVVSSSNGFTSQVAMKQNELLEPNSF
ETV1, sequence (P50549 whole entry): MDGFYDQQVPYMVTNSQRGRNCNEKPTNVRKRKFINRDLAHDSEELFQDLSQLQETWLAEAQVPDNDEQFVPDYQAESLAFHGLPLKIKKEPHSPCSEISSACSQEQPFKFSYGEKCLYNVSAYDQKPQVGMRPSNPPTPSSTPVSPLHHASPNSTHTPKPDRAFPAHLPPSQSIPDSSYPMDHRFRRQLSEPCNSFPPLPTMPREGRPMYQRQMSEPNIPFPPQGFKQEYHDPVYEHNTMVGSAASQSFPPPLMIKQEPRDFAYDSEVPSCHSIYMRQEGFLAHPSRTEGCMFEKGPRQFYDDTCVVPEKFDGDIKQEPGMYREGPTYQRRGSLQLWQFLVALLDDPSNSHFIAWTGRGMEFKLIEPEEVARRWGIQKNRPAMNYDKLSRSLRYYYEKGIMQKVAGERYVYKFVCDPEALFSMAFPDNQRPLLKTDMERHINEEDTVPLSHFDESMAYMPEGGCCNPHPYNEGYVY

Sequence: TCTGTT
- binding signal [1]: 1.41 fold enrichment (6-mer frequency, TF over GST control)
- binding signal [2]: 1.47 fold enrichment (6-mer frequency, TF over GST control)
- binding signal [3]: 1.24 fold enrichment (6-mer frequency, TF over GST control)
- binding signal [4]: 1.42 fold enrichment (6-mer frequency, TF over GST control)
- binding signal [5]: 1.42 fold enrichment (6-mer frequency, TF over GST control)
- binding signal [6]: 1.45 fold enrichment (6-mer frequency, TF over GST control)
- binding signal [7]: 1.43 fold enrichment (6-mer frequency, TF over GST control)
- binding signal [8]: 1.33 fold enrichment (6-mer frequency, TF over GST control)
- binding signal [9]: 1.15 fold enrichment (6-mer frequency, TF over GST control)
- binding signal [10]: 1.29 fold enrichment (6-mer frequency, TF over GST control)
- binding signal [11]: 1.27 fold enrichment (6-mer frequency, TF over GST control)
- binding signal [12]: 1.43 fold enrichment (6-mer frequency, TF over GST control)
- binding signal [13]: 1.31 fold enrichment (6-mer frequency, TF over GST control)
- binding signal [14]: 1.39 fold enrichment (6-mer frequency, TF over GST control)
- binding signal [15]: 1.25 fold enrichment (6-mer frequency, TF over GST control)
- binding signal [16]: 1.3 fold enrichment (6-mer frequency, TF over GST control)
- binding signal [17]: 1.53 fold enrichment (6-mer frequency, TF over GST control)
- binding signal [18]: 1.27 fold enrichment (6-mer frequency, TF over GST control)
- binding signal [19]: 1.41 fold enrichment (6-mer frequency, TF over GST control)
